Assay outcomes as filed in PubChem.
ELG1 repair inh = qHTS screen for small molecules that inhibit ELG1-dependent DNA repair in human embryonic kidney (HEK293T) cells expressing luciferase-tagged ELG1. HEK293T ELG1-luciferase reporter, luminescence, 16 h; DNA damage induced by 5-fluorouridine. Potency, µM (titrated, usually from 46.1 µM), for the others: at the highest dose activity change, negative = inhibition, most hits filed as inhibitors. 2.3% of 330,000 active; note: potency is the fitted concentration of half-maximal effect; nearly all actives have a fitted effect of over 55% in size
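5-Fluorouridine DNA damage + compound/DMSO, 2,000 cells/well, 16 h, 37 °C/5% CO2. ONE-Glo, 30 min RT, luminescence. Readout = decrease in reporter signal.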
IL-1B inflam inh = qHTS for Inhibitors of Inflammasome Signaling: IL-1-beta AlphaLISA Primary Screen. 4.7% of 360,000 active. activity change, % at 57.5 µM. THP-1 LPS/ATP IL-1B secretion, AlphaLISA, 16 h; stronger effect = lower value; in the data active = activity change below about -50%; inconclusive = mostly about -30% to -49%
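THP-1 cells pretreated 1 hr with compounds (up to 57.5 uM final), then stimulated with LPS (250 ng/mL final) plus ATP (1.25 mM final); secreted IL-1B measured by AlphaLISA after 16 hr, decreased signal indicating inhibition.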
DT40 TDP1 CPT = qHTS for Inhibitors of human tyrosyl-DNA phosphodiesterase 1 (TDP1): qHTS in cells in presence of CPT; AID 686979, 2013; Potency, µM (top dose mostly 46.2 µM), inactives show top-dose activity change, negative = growth inhibition, hits mostly inhibitors; 12% of 420,000 active; chicken DT40 Tdp1-/-;hTDP1 cells + 20 nM CPT, ATP luminescence, 48 h; note: potency is the fitted concentration of half-maximal effect; nearly all actives have a fitted effect of over 55% in size
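Chicken DT40 Tdp1-/- cells complemented with human TDP1, 400 cells/well, exposed to compounds plus 20 nM camptothecin for at least 48 h at 37 C; viability read as ATP content by CellTiter-Glo luminescence.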
Giardia killer = Small Molecules that selectively kill Giardia lamblia: qHTS. 0.15% of 340,000 active. activity change, % at 7.66 µM, hits read low. Giardia lamblia trophozoite viability; in the data active = activity change below about -80%; inconclusive = between about -30% and that limit;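 note: parasites exposed to compound for two days anaerobically before the ATP read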
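Luminescent ATP signal served as the viability read-out, measured 15-30 min after adding ATP detection reagent to trophozoites that had been incubated with compounds for 48 hrs at 37 deg C anaerobically at 100 cells/well.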
TDP1 block = qHTS Assay for Inhibitors of Tyrosyl-DNA Phosphodiesterase (TDP1). recombinant TDP1, AlphaScreen DNA substrate cleavage. Potency, µM (top dose mostly 130 µM), for the others: top-dose activity change, negative = inhibition, most hits filed as inhibitors. 0.28% of 350,000 active. AID 485290, 2010; note: potency is the fitted concentration of half-maximal effect; nearly all actives have a fitted effect of over 40% in size
Target sequence (Q9NUW8 whole entry, looked up): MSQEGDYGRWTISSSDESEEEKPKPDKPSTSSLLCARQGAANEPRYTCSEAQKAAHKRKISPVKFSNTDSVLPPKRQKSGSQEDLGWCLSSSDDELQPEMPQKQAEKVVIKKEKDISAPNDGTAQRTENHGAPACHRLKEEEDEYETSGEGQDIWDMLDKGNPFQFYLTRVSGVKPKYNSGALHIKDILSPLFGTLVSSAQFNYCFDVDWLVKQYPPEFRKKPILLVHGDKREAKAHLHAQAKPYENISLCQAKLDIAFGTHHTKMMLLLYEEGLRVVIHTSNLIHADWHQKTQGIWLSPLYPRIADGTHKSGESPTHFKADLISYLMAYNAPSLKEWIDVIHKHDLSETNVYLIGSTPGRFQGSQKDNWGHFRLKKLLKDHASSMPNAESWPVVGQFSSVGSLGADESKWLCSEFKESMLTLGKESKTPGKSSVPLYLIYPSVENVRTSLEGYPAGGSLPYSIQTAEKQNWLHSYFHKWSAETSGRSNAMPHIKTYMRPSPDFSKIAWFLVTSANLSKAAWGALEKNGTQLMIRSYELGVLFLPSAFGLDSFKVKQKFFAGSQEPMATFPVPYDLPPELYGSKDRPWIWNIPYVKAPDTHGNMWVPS
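Recombinant human Tdp1 (E. coli-expressed, 1 nM final) preincubated with compounds 15 min at room temperature, then 5'-biotin/3'-phosphotyrosine-FITC DNA substrate (15 nM final) added for 5 min. AlphaScreen beads (10 ug/ml final) added 10 min; cleavage lowers signal.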
TDP1 cell noCPT = qHTS for Inhibitors of human tyrosyl-DNA phosphodiesterase 1 (TDP1): qHTS in cells in absence of CPT | Potency, µM (titrated, usually from 46.2 µM), without a hit: top-dose activity change, negative = growth inhibition, actives largely listed as inhibitors | 15% of 420,000 active | DT40 Tdp1-/- hTDP1 cells, no CPT, ATP luminescence, 48 h; note: potency is the fitted concentration of half-maximal effect; nearly all actives have a fitted effect of over 55% in size
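Chicken DT40 Tdp1-/- cells stably complemented with human TDP1 were seeded at 400 cells/well with DMSO in place of 20 nM camptothecin. After compound pinning, cells grew at least 48 hr at 37 °C; viability read by CellTiter-Glo luminescence.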
Active calls of the source: *; [ ] = remark or other dose. Rows were chosen to be rich in hits. Some 19% of all compounds tested hit in one or more screens of this group. Unless noted, calls come from the whole dose curve; as a rule, active = well fitted curve in the direction sought with a large enough effect; inconclusive = small, poorly fitted or top-dose-only effect, or another doubt; inactive = no such curve, though single readings can be large; an effect the other way counts as inactive or inconclusive. % is set by controls: 0 for no effect and ±100 for the full control effect.

Screening CNc1c(NC(=O)c2cc(OC)cc(OC)c2)c(=O)oc2ccccc12 returned DT40 TDP1 CPT 0%, TDP1 block 2% and TDP1 cell noCPT -28%.
O=C(c1cc2ccccc2oc1=O)N(Cc1ccc2c(c1)OCO2)Cc1ccco1 was read as ELG1 repair inh -5%, IL-1B inflam inh -10, DT40 TDP1 CPT inconclusive, Giardia killer 3, TDP1 block 7% and TDP1 cell noCPT 9.2µM*.
`C[C@H]([C@H](C)N1CC(=O)NC(=O)C1)N1CC(=O)NC(=O)C1` gave TDP1 block 21%.
CCOc1ccc(-n2c(=O)c3c4c(sc3n(CC(=O)NC(C)CC)c2=O)CCC4)cc1 (stereo not given) was read as DT40 TDP1 CPT 18%, TDP1 block 0% and TDP1 cell noCPT -15%.
`CCSc1nsc(NC(=O)Nc2ccccc2Cl)n1` gave IL-1B inflam inh -78*, DT40 TDP1 CPT inconclusive, Giardia killer -19 and TDP1 cell noCPT 15µM*.
`COC(=O)c1ccc(-c2ccc(C3C4C=CCC(C)C4C(=O)N3Cc3ccccc3)c(F)c2)cc1` (stereo not given) gave Giardia killer 18 and TDP1 block 3%.
Screening O=C(Cn1cc(S(=O)(=O)Cc2ccc(F)cc2)c2ccccc21)NCc1ccccc1Cl returned DT40 TDP1 CPT inconclusive, TDP1 block 5% and TDP1 cell noCPT 21µM*.
`O=C(Nc1ccc(S(=O)(=O)NCc2ccccc2)cc1)c1ccc(Br)o1` gave ELG1 repair inh inconclusive, IL-1B inflam inh 24, DT40 TDP1 CPT 21µM*, Giardia killer 11, TDP1 block 0% and TDP1 cell noCPT 21µM*.
Screening Cc1cccc(-c2nnn3c2nc(NCCc2ccc(S(N)(=O)=O)cc2)c2cc(Cl)ccc23)c1 returned DT40 TDP1 CPT 9.2µM*, TDP1 block 4% and TDP1 cell noCPT 5.8µM*.
Screening O=C(CCC(=O)c1ccc(F)cc1)NCC1(N2CCCCC2)CCCCC1 returned ELG1 repair inh 15%, IL-1B inflam inh -3, DT40 TDP1 CPT -23%, Giardia killer inconclusive, TDP1 block 0% and TDP1 cell noCPT inconclusive.
For CN(CC(=O)Nc1cccc(Cl)c1)S(=O)(=O)c1ccc2[nH]c3c(c2c1)CCCC3 the results were DT40 TDP1 CPT inconclusive, TDP1 block 7% and TDP1 cell noCPT 23µM*.
Screening CCOC(=O)C(CC)(CC)C(=O)/C=C/c1cccc(Br)c1 returned IL-1B inflam inh -98*, DT40 TDP1 CPT 12µM*, Giardia killer -10 and TDP1 cell noCPT 18µM*.
COc1ccccc1CN1CCOc2ccc(C(C)(O)CN(C)C)cc2C1 (stereo not given) was read as DT40 TDP1 CPT 0% and TDP1 cell noCPT 2%.
`CCCCNc1ccc2c3c(cccc13)C(=O)N(CCCC)C2=O` gave ELG1 repair inh inconclusive, IL-1B inflam inh -22, DT40 TDP1 CPT 26µM*, Giardia killer -14 and TDP1 cell noCPT 21µM*.
